From the supplement of paper PMC10849652
The full data set covers some 7,900 targets. This sample favours those with a hit. About 0.6% of all pairs of compound and target were hits. A number with no mark means an inactive call.

compound: CN1CCN(c2nc(C3=C(c4c[nH]c5ccccc45)C(=O)NC3=O)c3ccccc3n2)CC1 [sotrastaurin]; assay: log2 fold change, soluble protein after heating vs DMSO (PISA); higher = thermal stabilisation; K562 cells, 10 uM, 30 min; active = over 0.2 and 3.5 SD of the protein, either way, in both replicates (recomputed)
How it was run: (§1)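 K562 cells at 2×10^6 cells/mL were treated with 10 μM compound for 30 min. Aliquots were heated for 3 min across 48°C-58°C, pooled, and extracted in PBS with 0.5% NP-40 at 4°C; soluble protein was the supernatant after 21,000xg for 90 min. Soluble protein was quantified by TMTpro 16plex LC-MS/MS with channel sums equalised, and reported as log2 fold change in thermal stability against DMSO controls, with values from duplicates.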

UniProt P78382, sequence (P78382 whole entry, looked up): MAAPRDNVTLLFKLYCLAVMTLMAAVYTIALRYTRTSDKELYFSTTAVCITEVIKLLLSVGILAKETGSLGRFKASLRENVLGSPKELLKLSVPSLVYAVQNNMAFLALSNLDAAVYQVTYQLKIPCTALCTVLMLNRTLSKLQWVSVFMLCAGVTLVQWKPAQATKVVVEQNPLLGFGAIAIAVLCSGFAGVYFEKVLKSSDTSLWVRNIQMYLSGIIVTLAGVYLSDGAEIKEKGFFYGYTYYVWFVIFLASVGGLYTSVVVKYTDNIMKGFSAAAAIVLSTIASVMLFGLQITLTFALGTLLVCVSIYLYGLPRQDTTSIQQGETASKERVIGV
UniProt Q6ZRS2, sequence (Q6ZRS2 whole entry, looked up): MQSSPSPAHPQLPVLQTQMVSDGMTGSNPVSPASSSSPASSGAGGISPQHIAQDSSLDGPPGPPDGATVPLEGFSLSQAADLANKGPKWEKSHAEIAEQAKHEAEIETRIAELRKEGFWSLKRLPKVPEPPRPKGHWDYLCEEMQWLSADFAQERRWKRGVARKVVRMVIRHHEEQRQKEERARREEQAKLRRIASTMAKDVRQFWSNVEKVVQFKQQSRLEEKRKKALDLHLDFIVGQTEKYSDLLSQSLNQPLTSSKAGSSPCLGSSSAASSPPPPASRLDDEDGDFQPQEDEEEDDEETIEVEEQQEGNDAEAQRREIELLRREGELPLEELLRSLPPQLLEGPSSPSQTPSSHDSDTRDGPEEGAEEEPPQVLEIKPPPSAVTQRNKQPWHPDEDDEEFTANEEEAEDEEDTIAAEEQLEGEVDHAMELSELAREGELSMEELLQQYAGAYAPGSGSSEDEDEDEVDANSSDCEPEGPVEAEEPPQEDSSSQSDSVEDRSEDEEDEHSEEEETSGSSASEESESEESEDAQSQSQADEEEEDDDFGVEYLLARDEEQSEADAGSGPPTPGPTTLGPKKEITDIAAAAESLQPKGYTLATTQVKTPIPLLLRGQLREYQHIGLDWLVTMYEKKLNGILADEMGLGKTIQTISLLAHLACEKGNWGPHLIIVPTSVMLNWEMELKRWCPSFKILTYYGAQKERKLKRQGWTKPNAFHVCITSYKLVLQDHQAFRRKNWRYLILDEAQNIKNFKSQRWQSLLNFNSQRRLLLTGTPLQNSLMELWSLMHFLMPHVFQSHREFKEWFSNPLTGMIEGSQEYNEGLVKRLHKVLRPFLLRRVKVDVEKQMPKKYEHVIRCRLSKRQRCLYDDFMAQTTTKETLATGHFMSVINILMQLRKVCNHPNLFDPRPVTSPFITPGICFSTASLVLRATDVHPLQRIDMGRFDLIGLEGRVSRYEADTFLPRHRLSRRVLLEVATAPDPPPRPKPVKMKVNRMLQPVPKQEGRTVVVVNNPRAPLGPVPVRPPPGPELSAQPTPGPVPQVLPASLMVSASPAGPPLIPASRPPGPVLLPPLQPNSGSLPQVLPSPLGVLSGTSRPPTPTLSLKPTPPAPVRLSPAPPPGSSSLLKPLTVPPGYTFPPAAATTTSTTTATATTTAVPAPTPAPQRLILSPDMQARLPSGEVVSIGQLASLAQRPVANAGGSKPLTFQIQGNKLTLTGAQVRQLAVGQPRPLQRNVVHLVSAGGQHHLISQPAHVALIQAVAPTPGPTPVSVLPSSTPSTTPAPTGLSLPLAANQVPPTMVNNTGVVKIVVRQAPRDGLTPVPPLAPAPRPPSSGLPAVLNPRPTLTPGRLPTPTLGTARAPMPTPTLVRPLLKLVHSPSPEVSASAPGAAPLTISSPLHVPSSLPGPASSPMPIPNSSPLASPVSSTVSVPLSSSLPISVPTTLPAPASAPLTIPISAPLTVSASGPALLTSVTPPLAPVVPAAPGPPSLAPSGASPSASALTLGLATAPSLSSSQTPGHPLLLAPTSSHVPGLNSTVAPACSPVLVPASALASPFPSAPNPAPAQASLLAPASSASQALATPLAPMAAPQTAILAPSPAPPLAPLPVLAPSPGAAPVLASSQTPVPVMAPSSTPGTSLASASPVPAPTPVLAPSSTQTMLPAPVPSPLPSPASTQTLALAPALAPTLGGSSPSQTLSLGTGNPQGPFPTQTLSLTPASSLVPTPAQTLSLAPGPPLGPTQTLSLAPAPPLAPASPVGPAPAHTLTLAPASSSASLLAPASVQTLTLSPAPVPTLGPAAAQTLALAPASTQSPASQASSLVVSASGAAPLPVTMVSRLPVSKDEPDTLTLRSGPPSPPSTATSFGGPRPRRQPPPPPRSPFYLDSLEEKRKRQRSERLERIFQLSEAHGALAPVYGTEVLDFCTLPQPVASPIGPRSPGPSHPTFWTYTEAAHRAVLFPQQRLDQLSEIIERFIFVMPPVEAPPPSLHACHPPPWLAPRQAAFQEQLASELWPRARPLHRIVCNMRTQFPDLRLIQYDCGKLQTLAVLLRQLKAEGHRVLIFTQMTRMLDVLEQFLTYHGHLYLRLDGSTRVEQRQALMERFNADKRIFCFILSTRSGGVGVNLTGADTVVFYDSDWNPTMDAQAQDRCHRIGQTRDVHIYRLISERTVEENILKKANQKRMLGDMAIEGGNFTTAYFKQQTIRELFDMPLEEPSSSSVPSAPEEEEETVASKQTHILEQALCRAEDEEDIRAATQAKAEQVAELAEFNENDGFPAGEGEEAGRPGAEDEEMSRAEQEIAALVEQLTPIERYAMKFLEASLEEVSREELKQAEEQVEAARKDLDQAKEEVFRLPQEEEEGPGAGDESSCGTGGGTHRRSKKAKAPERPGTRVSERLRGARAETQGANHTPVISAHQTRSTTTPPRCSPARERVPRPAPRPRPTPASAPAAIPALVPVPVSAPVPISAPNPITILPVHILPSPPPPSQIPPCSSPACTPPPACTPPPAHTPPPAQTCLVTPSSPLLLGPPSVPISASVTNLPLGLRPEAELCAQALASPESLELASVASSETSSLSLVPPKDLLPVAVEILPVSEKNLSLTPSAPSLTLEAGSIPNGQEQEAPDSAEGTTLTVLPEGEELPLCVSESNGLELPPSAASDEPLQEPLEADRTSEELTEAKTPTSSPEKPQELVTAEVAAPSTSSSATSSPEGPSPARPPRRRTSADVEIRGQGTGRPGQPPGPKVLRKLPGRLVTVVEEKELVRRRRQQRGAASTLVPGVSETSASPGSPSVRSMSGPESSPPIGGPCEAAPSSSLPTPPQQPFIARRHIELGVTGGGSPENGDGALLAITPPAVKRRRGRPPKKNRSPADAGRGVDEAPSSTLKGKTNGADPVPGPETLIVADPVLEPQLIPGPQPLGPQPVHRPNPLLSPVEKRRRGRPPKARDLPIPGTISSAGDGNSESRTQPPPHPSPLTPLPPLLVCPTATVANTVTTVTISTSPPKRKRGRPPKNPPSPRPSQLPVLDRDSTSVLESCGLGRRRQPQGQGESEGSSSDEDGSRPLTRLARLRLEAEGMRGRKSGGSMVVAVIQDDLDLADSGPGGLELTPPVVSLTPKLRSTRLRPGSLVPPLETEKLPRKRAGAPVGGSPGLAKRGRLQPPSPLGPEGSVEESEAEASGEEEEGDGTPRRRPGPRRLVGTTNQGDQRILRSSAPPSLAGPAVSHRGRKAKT
UniProt P08579, sequence (P08579 whole entry, looked up): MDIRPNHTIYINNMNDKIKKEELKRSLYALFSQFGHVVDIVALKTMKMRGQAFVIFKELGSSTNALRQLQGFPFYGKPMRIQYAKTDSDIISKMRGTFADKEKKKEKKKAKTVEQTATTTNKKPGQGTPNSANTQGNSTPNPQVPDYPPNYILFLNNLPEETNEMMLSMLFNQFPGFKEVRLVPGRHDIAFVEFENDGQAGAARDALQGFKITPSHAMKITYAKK
UniProt Q96QD8, sequence (Q96QD8 whole entry, looked up): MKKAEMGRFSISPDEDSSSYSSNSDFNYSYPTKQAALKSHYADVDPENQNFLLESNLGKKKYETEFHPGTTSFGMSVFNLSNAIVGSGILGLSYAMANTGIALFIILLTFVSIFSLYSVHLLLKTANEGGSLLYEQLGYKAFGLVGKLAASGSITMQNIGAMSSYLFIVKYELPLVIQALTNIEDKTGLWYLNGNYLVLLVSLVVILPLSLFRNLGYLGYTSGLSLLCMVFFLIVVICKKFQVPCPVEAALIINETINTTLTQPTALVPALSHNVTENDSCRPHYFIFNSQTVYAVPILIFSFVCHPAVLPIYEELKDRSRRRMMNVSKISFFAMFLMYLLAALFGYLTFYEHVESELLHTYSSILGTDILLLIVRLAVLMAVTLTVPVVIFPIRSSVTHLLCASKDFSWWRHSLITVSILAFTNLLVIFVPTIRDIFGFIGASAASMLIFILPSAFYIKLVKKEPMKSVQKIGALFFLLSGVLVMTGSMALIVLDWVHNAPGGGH
UniProt O94901, sequence (O94901 whole entry, looked up): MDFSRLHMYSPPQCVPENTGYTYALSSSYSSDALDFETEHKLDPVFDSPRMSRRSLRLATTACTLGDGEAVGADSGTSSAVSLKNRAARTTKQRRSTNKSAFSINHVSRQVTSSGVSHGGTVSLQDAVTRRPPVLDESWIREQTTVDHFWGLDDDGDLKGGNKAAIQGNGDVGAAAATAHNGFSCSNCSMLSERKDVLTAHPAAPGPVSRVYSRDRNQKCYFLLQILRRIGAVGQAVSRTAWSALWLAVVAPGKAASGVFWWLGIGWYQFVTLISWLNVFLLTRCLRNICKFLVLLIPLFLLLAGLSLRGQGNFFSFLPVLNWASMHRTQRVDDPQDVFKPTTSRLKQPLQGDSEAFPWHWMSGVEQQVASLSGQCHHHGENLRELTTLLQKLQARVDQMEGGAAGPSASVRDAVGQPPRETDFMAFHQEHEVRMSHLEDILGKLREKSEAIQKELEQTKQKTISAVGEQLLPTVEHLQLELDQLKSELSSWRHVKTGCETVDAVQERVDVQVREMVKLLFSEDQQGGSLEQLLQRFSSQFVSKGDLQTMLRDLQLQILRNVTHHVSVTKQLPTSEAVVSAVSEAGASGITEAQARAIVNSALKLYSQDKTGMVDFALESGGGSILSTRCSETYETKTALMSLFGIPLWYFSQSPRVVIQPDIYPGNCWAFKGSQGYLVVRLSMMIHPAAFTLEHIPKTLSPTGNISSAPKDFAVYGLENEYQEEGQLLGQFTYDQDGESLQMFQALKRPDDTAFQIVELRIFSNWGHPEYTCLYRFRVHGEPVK

| Target | log2 fold change |
| --- | --- |
| TACC2 (UniProt O95359) | 0.115 |
| SSBP4 (UniProt Q9BWG4) | 0 |
| SNRPB2 (UniProt P08579) | 0.041 |
| STK26 (UniProt Q9P289) | 0.009 |
| SP100 isoform 4 (UniProt P23497) | -0.003 |
| STARD3NL (UniProt O95772) | -0.004 |
| SNX5 (UniProt Q9Y5X3) | -0.006 |
| TMBIM6 isoform 2 (UniProt P55061) | -0.029 |
| TARS2 (UniProt Q9BW92) | -0.049 |
| SPTBN1 (UniProt Q01082) | -0.224 (active) |
| SLC35A1 (UniProt P78382) | 0.015 |
| SLC38A2 (UniProt Q96QD8) | 0.027 |
| SUN1 isoform 9 (UniProt O94901) | -0.178 |
| SRCAP (UniProt Q6ZRS2) | -0.045 |

compound: CN1CC[C@H](c2c(O)cc(O)c3c(=O)cc(-c4ccccc4Cl)oc23)[C@H](O)C1 [alvocidib]; assay: as above
How it was run: as §1

| Target | log2 fold change |
| --- | --- |
| SYNE2 isoform 2 (UniProt Q8WXH0) | 0.156 |
| TANGO6 (UniProt Q9C0B7) | -0.084 |
| SLC38A7 (UniProt Q9NVC3) | -0.137 |
| TENT5C (UniProt Q5VWP2) | 0.115 |
| SRXN1 (UniProt Q9BYN0) | 0.015 |
| SLC29A3 (UniProt Q9BZD2) | 0.045 |
| SMARCE1 (UniProt Q969G3) | -0.033 |
| SRC isoform 2 (UniProt P12931) | -0.061 |
| SRFBP1 (UniProt Q8NEF9) | 0.096 |
| SLC39A11 (UniProt Q8N1S5) | 0.02 |
| TBC1D15 isoform 3 (UniProt Q8TC07) | -0.054 |
| TM7SF3 (UniProt Q9NS93) | 0.068 |
| SNX15 (UniProt Q9NRS6) | 0.133 |
| SPPL2B (UniProt Q8TCT7) | -0.02 |
| SMIM20 isoform 2 (UniProt Q8N5G0) | -0.024 |
| SRSF9 (UniProt Q13242) | 0.27 |
| SLC35F6 (UniProt Q8N357) | -0.002 |
| TBC1D20 isoform 3 (UniProt Q96BZ9) | -0.428 |

| Target | log2 fold change |
| --- | --- |
| TEX264 (UniProt Q9Y6I9) | -0.036 |
| SPCS2 (UniProt Q15005) | -0.058 |
| TJP1 (UniProt Q07157) | -0.114 |
| TACC2 (UniProt O95359) | -0.084 |
| SNRPB2 (UniProt P08579) | 0.124 |
| STK26 (UniProt Q9P289) | 0.018 |
| SP100 isoform 4 (UniProt P23497) | -0.117 |
| STARD3NL (UniProt O95772) | -0.01 |
| SNX5 (UniProt Q9Y5X3) | -0.061 |
| TMBIM6 isoform 2 (UniProt P55061) | -0.027 |
| TARS2 (UniProt Q9BW92) | -0.041 |
| SPTBN1 (UniProt Q01082) | -0.03 |
| SLC35A1 (UniProt P78382) | 0.006 |
| SLC38A2 (UniProt Q96QD8) | 0 |
| SUN1 isoform 9 (UniProt O94901) | 0 |
| SRCAP (UniProt Q6ZRS2) | -0.279 |
| TBP (UniProt P20226) | 0.119 |
